{
  "source": "PubChem BioAssay (EPA / NIEHS)",
  "note": "“And” between values parts separate entries of the source, which are not always exact repeats. Equal entries are not always repeated. Records with an inconclusive call do not appear. A structure can be active in one record and inactive in another. The source made the active and inactive calls. Rule for the calls: active = hit-call score of the fitted dose curve at least 0.9, where 1 is the maximum; inconclusive = response in the unintended direction; inactive = score below 0.9.",
  "data": [
    {"biological_target": "mouse Peroxisome Proliferator-activated Receptor gamma (PPARg), Pparg (gene 19016) (UniProt P37238)", "sequence (P37238 whole entry, looked up)": "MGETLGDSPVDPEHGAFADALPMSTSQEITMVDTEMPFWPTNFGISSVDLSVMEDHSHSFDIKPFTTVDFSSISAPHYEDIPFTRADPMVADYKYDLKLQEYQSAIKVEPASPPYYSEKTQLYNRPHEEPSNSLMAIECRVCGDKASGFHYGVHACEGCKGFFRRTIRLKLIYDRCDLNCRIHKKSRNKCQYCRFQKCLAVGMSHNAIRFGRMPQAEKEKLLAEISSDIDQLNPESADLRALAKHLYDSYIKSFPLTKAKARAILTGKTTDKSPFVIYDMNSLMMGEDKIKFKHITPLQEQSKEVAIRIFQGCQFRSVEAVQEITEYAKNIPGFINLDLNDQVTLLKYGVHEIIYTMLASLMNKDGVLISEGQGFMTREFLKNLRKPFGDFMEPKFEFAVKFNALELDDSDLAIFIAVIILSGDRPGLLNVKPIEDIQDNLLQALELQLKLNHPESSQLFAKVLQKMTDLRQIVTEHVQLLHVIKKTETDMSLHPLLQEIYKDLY", "experiment": "ATG_mPPARg_XSP2: Attagene TRANS-FACTORIAL Multi-Species (XSP2) HepG2 Assay for mouse Peroxisome Proliferator-activated Receptor gamma (PPARg) (AID 2283830);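 note: hits are gains in reporter mRNA above DMSO so AC50 marks activation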", "description": "ATG_XSP2_multi-species_TRANS is a cell-based, multiplexed assay created by modifying the existing Attagene TRANS-FACTORIAL system to include a panel of nuclear receptors from some or all the following species: human (Homo sapiens), mouse (Mus musculus), frog (Xenopus laevis), zebrafish (Danio rerio), chicken (Gallus gallus), and turtle (Chrysemys picta). The […] format uses HepG2, a human liver cell line, with measurements taken at 24 hours after chemical dosing in a 24-well plate. Xsp2 included 3 nM 6-alpha-fluorotestosterone and 1.5 nM norgestrel to stimulate the androgen receptor.ATG_mPPARg_XSP2 is one of 29 assay components measured or calculated from the ATG_XSP2_multi-species_TRANS assay. It is designed to make measurements of mRNA induction, a form of inducible reporter, as detected with fluorescence intensity signals by Reverse transcription polymerase chain reaction (RT-PCR) and Capillary electrophoresis technology.The assay endpoint ATG_mPPARg_XSP2 was analyzed in the positive analysis fitting direction relative to DMSO as the negative control and baseline of activity. Using a type of inducible reporter, measures of mRNA for gain-of-signal activity can be used to understand the reporter gene at the transcription factor-level as they relate to the gene PPARg. Furthermore, this assay endpoint can be referred to as a primary readout, because this assay has produced multiple assay endpoints where this one serves a reporter gene function. To generalize the intended target to other relatable targets, this assay endpoint is annotated to the nuclear receptor intended target family, where the subfamily is non-steroidal.\nHuman liver HepG2 cells are transiently transfected with multiple reporter transcription units (MRTUs) in 6-well plates using FuGene 6 reagent (Roche; 3 ml FuGene/1 mg DNA). The MRTU constructs are regulated by a cis-regulating element (promoter). […] A major difference between the CIS and TRANS system is that in CIS activities of endogenous TFs are measured, whereas the TRANS assay evaluates changes in activities of exogenous, chimeric NR-Gal4 proteins. […] At the end of 24 hour incubation, total RNA was isolated using TriZol reagent (Invitrogen). The isolated RNA is then reverse-transcribed using oligo(dT) primer and Mo-MLV reverse transcriptase (Invitrogen) with DNAse I (Ambion) treatment for 30 min. The one-tenth of the produced cDNA was amplified by PCR using Taq DNA polymerase (Invitrogen) and two reporter sequence-specific primers. The PCR products were fluorescently labeled by primer extension with 6-arboxyfluorescein (6-FAM) 5'-labeled reporter sequence-specific primer (2 min at 95 C, 20 s at 68 C and 10 min at 72 C) and these products were digested with 5U of HpaI (New England Biolabs) for 2h at 37 C. The fragments were purified using Qiaquick PCR columns (Qiagen), analyzed on an ABI 3130xL genetic analyzer (Applied Biosystems) with peak positions identified by using a set of X-rhodamine (ROX)-labeled MapMarker1000 molecular weight standards (BioVentures). The raw capillary electrophoresis data was processed using Attagraph software (Attagene).", "values": [
      {"smiles": "CC(c1ccc(O)cc1)(c1ccc(O)cc1)c1ccc(O)cc1", "outcome": "inactive"},
      {"smiles": "Oc1ccc(C(c2ccc(O)cc2)(C(F)(F)F)C(F)(F)F)cc1", "AC50": "33.4 µM (active)", "outcome": "inactive"},
      {"smiles": "Clc1ccc(C(c2ccccc2Cl)C(Cl)(Cl)Cl)cc1", "note": "(stereo unspecified)", "outcome": "inactive"},
      {"smiles": "ClC(Cl)=C(c1ccc(Cl)cc1)c1ccc(Cl)cc1", "outcome": "inactive"},
      {"smiles": "CCOC(=O)C(O)(c1ccc(Cl)cc1)c1ccc(Cl)cc1", "AC50": "10.6 µM (active) and 22.3 µM (active)"},
      {"smiles": "c1cc2ccc3cccc4ccc(c1)c2c34", "outcome": "inactive", "AC50": "27.9 µM (active)"},
      {"smiles": "Cc1cc(-c2ccc(N)c(C)c2)ccc1N", "AC50": "27.7 µM (active) and 55.5 µM (active)", "outcome": "inactive"},
      {"smiles": "CC(C)(c1ccccc1)c1ccc(O)cc1", "outcome": "inactive"}
    ]}
  ]
}
